Source: PubChem
Hits are enriched below; roughly 3.6% of the tested compounds scored in any of these assays.
Sfp PPTase inh: inhibitors of Bacillus subtilis Sfp phosphopantetheinyl transferase; Q9F4F7; Potency, µM, actives largely listed as inhibitors; AID 1490; Biochemical Sfp PPTase activity, qHTS; 310,000 compounds, 3.5% hits;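 also: the enzyme is Sfp with the accession as filed and its product quenches rhodamine fluorescence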
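Sfp 15 nM + cpd, 15 min RT; start w/ rhodamine-CoA 5 uM, BHQ-2-YbbR 12.5 uM (final); 50 mM Hepes pH 7.6, 10 mM MgCl2, 0.01% NP-40, 0.01% BSA; read 525/598 nm at 0 and 30 min.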
Epigenetic reg: epigenetic control regulation, reporter derepression | murine LDR cells, GFP reporter derepression, 30 h | Potency, µM (top dose mostly 53.9 µM), hits mostly activators | 280,000 compounds, 0.2% hits | AID 1865; also: nearly all actives have a fitted effect of over 60% in size
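In this reporter-derepression format, murine cells bearing a silenced integrated CMV-GFP locus incubate with test compound (30 h, 37 C), then are washed and imaged; fluorescent objects of 20–120 um count as induced cells.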
KDM4E inh: inhibitors of human JMJD2E histone demethylase | Potency, µM (titrated, usually from 57.1 µM), actives largely listed as inhibitors | JMJD2E catalytic domain, FDH-coupled NADH fluorescence (FDH is formaldehyde dehydrogenase) | B2RXH2 | 230,000 compounds, 1.6% hits; active = well fitted inhibition curve with a large enough effect, not every such curve was filed as active; inconclusive = small, poorly fitted or top-dose-only effect, or another doubt; inactive = no such curve, though single readings can be large or run the other way; also: nearly all actives have a fitted effect of over 50% in size
GCN5L2 inh: blocks human GCN5L2 histone acetyltransferase. Q92830. GCN5L2 HAT assay, ThioGlo1 CoA-SH fluorescence. Potency, µM (series often up to 58.9 µM), usual class: inhibitors. 390,000 compounds, 0.21% hits
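ThioGlo1-coupled HAT assay: 20nM GCN5L2, 70uM acetyl-CoA, 75uM H3(1-25) peptide, pH 7.5. Fluorescence read at 340/540nm at start and after 20 min at room temperature.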
NPSR antag: neuropeptide S receptor (human) antagonism, cAMP | CHO-NPSR cells, cAMP TR-FRET, antagonist mode | Q6W5P4 | Potency, µM (titrated, usually from 38.3 µM), hits mostly inhibitors | 220,000 compounds, 1% hits; also: nearly all actives have a fitted effect of over 50% in size
Target sequence (Q6W5P4 whole entry, looked up): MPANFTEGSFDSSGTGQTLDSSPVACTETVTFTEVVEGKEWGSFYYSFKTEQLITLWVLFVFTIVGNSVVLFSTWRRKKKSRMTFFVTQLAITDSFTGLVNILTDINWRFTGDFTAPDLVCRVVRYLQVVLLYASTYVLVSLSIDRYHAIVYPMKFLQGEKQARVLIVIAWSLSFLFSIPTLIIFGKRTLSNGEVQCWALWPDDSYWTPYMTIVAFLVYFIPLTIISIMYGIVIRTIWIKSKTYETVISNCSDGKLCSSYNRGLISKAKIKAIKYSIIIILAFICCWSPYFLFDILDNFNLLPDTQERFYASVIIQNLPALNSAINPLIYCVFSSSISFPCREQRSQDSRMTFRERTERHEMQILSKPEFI
IMPase Li cell: cell-permeable IMPase inhibitors with lithium potentiation; 210,000 compounds, 0.35% hits; CHO-M1 cells, IP1 TR-FRET (IP-One), carbachol + lithium; Potency, µM (doses to about 59.4 µM), usual class: inhibitors;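 also: IP1 builds up when IMPase is blocked and the TR-FRET signal falls; nearly all actives have a fitted effect of over 50% in size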
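Steps: plate 2000 CHO-M1 cells per well and culture 16–30 h; add compound and lithium; incubate 30 min, 37C; add d2-IP1 tracer and Eu cryptate anti-IP1 antibody in lysis buffer; read after 10 min at room temperature.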
A number is an active result; n = inactive; u = inconclusive; x = no result shown; ! = not confirmed by another sample; [ ] = dose if it differs, or a comment. Unless noted, calls follow the shape of the dose curve; as a rule, active = well fitted curve in the direction sought with a large enough effect; inconclusive = small, poorly fitted or top-dose-only effect, or another doubt; inactive = no such curve, though single readings can be large; an effect the other way counts as inactive or inconclusive.

SMILES	Sfp PPTase inh	Epigenetic reg	KDM4E inh	GCN5L2 inh	NPSR antag	IMPase Li cell
CC(C)CN=C(N)N=C(N)N	x	x	x	x	x	n
CC(=O)OC(C)C	x	x	x	x	x	n
COC(=O)c1c(-c2ccccc2Cl)noc1/C=C/N(C)C	n	22.4µM	u	n	n	n
CCCn1c(N)c(N(CCOC)C(=O)c2cc(-c3ccco3)nc3ccccc23)c(=O)[nH]c1=O	45µM	x	x	n	x	x
O=C(NC1CCCC1)O[C@@H]1C(=O)c2cc(Br)ccc2O[C@H]1c1ccc2c(c1)OCO2	n	n	n	x	x	n
CN(CCn1ccnc1)Cc1cn(-c2ccccc2)nc1-c1ccc2c(c1)OCO2	n	n	u	n	n	n
Cc1ccc(CN(C(=O)c2ccccc2Br)C2CCS(=O)(=O)C2)o1 (stereo unspecified)	x	n	x	n	x	x
CCN(CC)c1ccc(/C=N/NC(=O)c2ccoc2C)c(O)c1	n	u	11.2µM	n	u	x
CCCCC(=O)Nc1nc(C)c(C(C)=O)s1	n	n	n	n	n	n
COCc1cc(=O)[nH]c(SCCS(=O)(=O)c2ccc(Cl)cc2Cl)n1	79.4µM	n	n	n	n	x
CCCCS(=O)(=O)N1C2=NC(C(=O)OC)=C(C(=O)OC)[C@@H]3Nc4ccccc4[C@]23C[C@H]1C(=O)OC	n	x	n[11.4 µM]	x	x	n
COc1ccc(-c2cc3nc(C)c(CCC(=O)N4CCN(c5ccccn5)CC4)c(C)n3n2)c(OC)c1	n	n	13µM	n	n	n
CCOC(=O)c1ccc(NC(=O)CSc2nc(-c3cccs3)cc(C(F)(F)F)c2C#N)cc1	x	10µM	x	n	x	x
CCOc1ccc(CCNC(=O)C2=C(C)C(=O)OC23CCCCC3)cc1	x	n	x	n	x	x
Nc1ccn([C@H]2O[C@H](CO)[C@@H]3[O][Sn]([c]4ccccc4)([c]4ccccc4)[O][C@H]32)c(=O)n1	x	x	x	x	x	n
CC(=O)c1cc(CC(=O)N2CCc3c([nH]c4ccccc34)C2c2ccccn2)cs1 (stereo unspecified)	20µM	n	u	n	n	n
Cc1noc(/C=C/c2ccco2)c1S(=O)(=O)N1CCC(C(=O)N(C)Cc2ccccc2)CC1	44.7µM	n	u	n	u	n
Cn1cccc1/C=N/N1CCN(c2ccccc2)CC1	28µM	n	u	n	n	n
CCCCCCCCCC(=O)O	x	x	x	n	x	n
O=C(O)CN(CCN(CC(=O)O)CC(=O)O)CCN(CC(=O)O)CC(=O)O	n	n	6.31µM!	n	n	n
COc1cc(NC(=O)c2noc3c2CCc2ccccc2-3)cc(OC)c1OC	x	n	x	n	x	x
Cc1cc2cc(C(c3nnnn3Cc3ccco3)N3CCCCC3)c(=O)[nH]c2cc1C (stereo unspecified)	39.8µM	n	n	n	n	n
CC(=O)C1=C(O)C=C2Oc3c(C(C)=O)c(O)c(C)c(O)c3C2(C)C1=O (stereo unspecified)	n	n	u	x	x	n
O=C(OCn1ncc(Br)c(Br)c1=O)c1ccc(F)cc1	50µM	n	n	n	2.5µM	7.1µM
COC(=O)[C@H](Cc1ccccc1)NC(=O)O[C@@H]1Cc2cc(OC)ccc2O[C@H]1c1cccc(OC)c1	u	n	n	x	x	n
COC(=O)C1(Cc2ccccc2)C=C2C(=C(C(C)C)C(=O)C2C)CN1 (stereo unspecified)	n	n	n	x	x	n
CC[C@@H](C)[C@H](CNC)NC[C@@H](Cc1cccc2ccccc12)NCCc1cccc(C(F)(F)F)c1	79.4µM	x	x	n	x	x
CCOC(=O)c1ccc(/C=C2/C=C(c3ccccc3)N(c3ccc(Cl)c(C(=O)O)c3)C2=O)cc1	u	n	n	n	12.6µM	n
